In the library only some 4.8% were active in any assay of this set; here they are far more common.
D3 ag: agonists of human D3 dopamine receptor | 0.58% of 410,000 active | D3R DiscoveRx beta-arrestin cells, luminescence, 90 min | max activation, % | P35462; in the data active = max activation above about 30%; note: 0% is about no effect
Target sequence (P35462 whole entry, looked up): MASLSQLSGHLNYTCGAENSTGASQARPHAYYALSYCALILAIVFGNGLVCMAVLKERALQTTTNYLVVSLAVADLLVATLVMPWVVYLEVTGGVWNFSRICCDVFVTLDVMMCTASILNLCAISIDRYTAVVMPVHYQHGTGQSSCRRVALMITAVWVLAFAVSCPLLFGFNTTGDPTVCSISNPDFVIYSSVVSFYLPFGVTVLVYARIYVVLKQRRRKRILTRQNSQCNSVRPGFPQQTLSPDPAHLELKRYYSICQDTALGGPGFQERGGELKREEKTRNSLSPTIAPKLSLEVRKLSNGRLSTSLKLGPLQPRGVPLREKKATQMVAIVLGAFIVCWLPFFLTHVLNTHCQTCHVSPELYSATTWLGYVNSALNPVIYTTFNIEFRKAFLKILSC
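Agonist-mode cell screen: cells plated at 1500/well and incubated overnight at 37 °C, then exposed to library compounds for 90 min at 37 °C. Detection reagent was added for 30–60 min at room temperature, and luminescence was read.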
TGFb inhibitor: inhibitors of TGF-b signaling; 1.2% of 410,000 active; AID 588855; Potency, µM (top dose mostly 46.1 µM), for inactives: at the highest dose activity, negative = inhibition, usual class: inhibitors; HepG2 CAGA-GFP TGF-b/SMAD3 reporter, GFP fluorescence, 18 h; TGF-beta stimulated, 500 pg/mL final; note: potency is the fitted concentration of half-maximal effect; % is set by controls: 0 for no effect and ±100 for the full control effect; nearly all actives have a fitted effect of over 65% in size
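TGF-beta reporter screen: HEPG2 CAGA-GFP, 1% FBS, 500 pg/mL TGF-beta final, 18 h; per-cell GFP summed per well; curves fitted and categorized by class.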
HepG2 viability: counter-screen for TGF-b inhibitors: cytotoxicity in HepG2 cells. HepG2 CAGA-GFP viability, ATP luminescence, 18 h. Potency, µM (titrated, usually from 46.1 µM), without a hit: at the top dose activity change, negative = cytotoxicity, usual class: cytotoxic. 0.76% of 410,000 active; note: potency is the fitted concentration of half-maximal effect
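CellTiter-Glo luminescence gave cytotoxicity after 18 hours at 37 degrees C. The cells were HepG2 CAGA-GFP in 1% FBS DMEM, stimulated with 500 pg/mL TGF-beta after compound addition. %Activity was normalised to no-cell wells (complete cell-killing) and DMSO (no toxicity), and curves were fitted and classified.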
DRD3 antagonist: D3 dopamine receptor (human) antagonism. P35462. D3R cells, DiscoveRx beta-arrestin luminescence, antagonist mode; stronger effect = lower value. max response, negative = inhibition, %. 2.5% of 360,000 active; in the data active = max response below about -50%; inconclusive = no clear call, values can overlap the other calls; note: % is set by controls: 0 for no effect and ±100 for the full control effect
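Cells expressing the human receptor were seeded at 1500 cells/well, incubated overnight at 37 degrees C in 5% CO2, then exposed to library compounds with dopamine controls for 90 minutes at 37 degrees C before luminescent detection.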
ATXN2 expr inh: inhibitors of ATXN2 expression; 0.72% of 360,000 active; AID 1745845; HEK-293 ATXN2-luciferase reporter, luminescence, 24 h; Potency, µM (doses to about 57 µM), inactives show top-dose activity change, negative = inhibition, most hits filed as inhibitors; note: potency is the fitted concentration of half-maximal effect; % is set by controls: 0 for no effect and ±100 for the full control effect; nearly all actives have a fitted effect of over 55% in size
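ATXN2-luciferase reporter cells (luciferase flanked by upstream and downstream ATXN2 gene portions) were treated 24 h at 37 °C with compounds at up to 57 uM. SteadyGlo luminescence gave expression; GF-AFC fluorescence gave viability.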
S2 tox: cell viability loss in ATXN counter-screen; Potency, µM (series often up to 56.7 µM), most hits filed as cytotoxic; AID 651635; S2 cells (HEK-293 line with an ATXN2-luciferase reporter) viability, CellTiter-Fluor protease fluorescence, 24 h; 0.49% of 400,000 active; note: potency is the fitted concentration of half-maximal effect; nearly all actives have a fitted effect of over 40% in size
Starred values were filed as active, the others as inactive; ! = not active in a repeat. Unless noted, calls come from the whole dose curve; as a rule, active = well fitted curve in the direction sought with a large enough effect; inconclusive = small, poorly fitted or top-dose-only effect, or another doubt; inactive = no such curve, though single readings can be large; an effect the other way counts as inactive or inconclusive.

What do the screens show for `CC(=O)Nc1nnc(CSCc2ccccc2F)s1`?
D3 ag: -18; TGFb inhibitor: 1%; HepG2 viability: 7.9µM*; DRD3 antagonist: inconclusive; ATXN2 expr inh: 37%; S2 tox: inactive

Results for CC(CCc1ccccc1)NC(=O)CN(C)Cc1ccccc1F (stereo not given) ?
D3 ag: 41*; TGFb inhibitor: -4%; HepG2 viability: -12%; DRD3 antagonist: -1; ATXN2 expr inh: -4%; S2 tox: inactive

What do the screens show for `COc1ccccc1N1CCN(CC(O)c2ccc3cc[nH]c3c2)CC1` (stereo not given)?
D3 ag: -15; TGFb inhibitor: -11%; HepG2 viability: -16%; DRD3 antagonist: -82*; ATXN2 expr inh: -25%; S2 tox: inactive

How did Cc1ccc(NC(=O)N2CCC(CN3CCCC3)CC2)c(C)c1 do in these assays?
D3 ag: 0; TGFb inhibitor: 2%; HepG2 viability: -9%

How did Cc1ccc(Oc2nc3ccccn3c(=O)c2/C=C(\C#N)c2nc3ccccc3s2)c(C)c1 do in these assays?
D3 ag: 3; TGFb inhibitor: -17%; HepG2 viability: 3%; ATXN2 expr inh: 3%; S2 tox: inactive

How did O=S(=O)(c1ccc2c(c1)CCCC2)N1CCN(c2nc(-c3cccs3)nc3ccccc23)CC1 do in these assays?
TGFb inhibitor: 28%; HepG2 viability: -2%

How did CN(C)c1ccc(/C=C/c2ccc3ccccc3n2)cc1 do in these assays?
D3 ag: -1; TGFb inhibitor: 29%; HepG2 viability: 5.6µM*!; DRD3 antagonist: 13

What do the screens show for `N[C@@H](C(=O)N[C@H]1C(=O)N2C(C(=O)O)=C(Cl)CC[C@H]12)c1ccccc1`?
S2 tox: inactive

How did C=CCC[C@H](Cc1ccc(F)cc1)C(=O)OC[C@H](Cc1c[nH]c2ccccc12)NC(=O)[C@@H](CC=C)CC(=O)N[C@H](CO)Cc1ccccc1 do in these assays?
D3 ag: 6; TGFb inhibitor: 13µM*; HepG2 viability: -107%; DRD3 antagonist: 28; ATXN2 expr inh: 0%; S2 tox: inconclusive

Results for COc1cc(-c2c(-c3ccsc3)sc3ccccc23)cc(OC)c1OC ?
D3 ag: 12; TGFb inhibitor: -7%; HepG2 viability: -10%; DRD3 antagonist: 38; ATXN2 expr inh: 4%; S2 tox: inactive

Results for CC(C)(C)OC(=O)N1CCC(c2c(C(=O)N3CCN(C(=O)c4ccco4)CC3)cnn2-c2cccc(Cl)c2)CC1 ?
D3 ag: 4; TGFb inhibitor: inconclusive; HepG2 viability: -19%; DRD3 antagonist: -8; ATXN2 expr inh: -9%; S2 tox: inactive

Results for CC(C)(C)OC(=O)N1CCC(c2c(C(=O)NCCN3CCOCC3)cnn2-c2ccc(F)cc2F)CC1 ?
D3 ag: 4; TGFb inhibitor: -41%; HepG2 viability: 5%

How did Cc1ccc(CNC(=O)c2cccn2-c2nnc(N3CCCCC3)s2)cc1 do in these assays?
D3 ag: -10; TGFb inhibitor: 7.9µM*; HepG2 viability: -39%

What do the screens show for `O=C(NC(=O)N1CCN(c2cccc(Cl)c2)CC1)c1ccccc1`?
D3 ag: -25; TGFb inhibitor: 0%; HepG2 viability: -2%; DRD3 antagonist: -72*; ATXN2 expr inh: -27%; S2 tox: inactive

Results for Cc1ccccc1C(=O)NC1CCN(CC(=O)Nc2ccccc2Cl)CC1 ?
D3 ag: -6; TGFb inhibitor: -4%; HepG2 viability: -17%; DRD3 antagonist: 12; ATXN2 expr inh: 3%; S2 tox: inactive

How did COc1cc(OC)cc(-c2c(Sc3ccccc3)c3cc(-c4cnc(OC)nc4)ccc3n2C)c1 do in these assays?
D3 ag: 40*; DRD3 antagonist: inconclusive; ATXN2 expr inh: 5%; S2 tox: inactive

What do the screens show for `CCN(CC)CCCNc1oc(-c2ccc(OC)cc2)nc1C#N`?
D3 ag: -6; TGFb inhibitor: -16%; HepG2 viability: 6%

Results for CCOc1ccc(OCC)c(NS(=O)(=O)c2ccc3c(c2)CCCN3C(C)=O)c1 ?
D3 ag: -3; TGFb inhibitor: inconclusive; HepG2 viability: -28%; ATXN2 expr inh: 14%; S2 tox: inactive

What do the screens show for `CC1(C)CC(=O)C=C(c2ccc(Oc3ccccc3)cc2)C1`?
D3 ag: -6; TGFb inhibitor: -9%; HepG2 viability: -19%; DRD3 antagonist: -65*; ATXN2 expr inh: 11%; S2 tox: inactive

How did COc1ccc(-c2csc(NCc3ccco3)n2)cc1C do in these assays?
D3 ag: -7; TGFb inhibitor: inconclusive; HepG2 viability: -34%; DRD3 antagonist: 0; ATXN2 expr inh: 76%; S2 tox: inconclusive

What do the screens show for `COc1ccc(CNCc2cn(-c3cccc(F)c3)nc2-c2ccc(C)o2)cc1`?
D3 ag: -11; TGFb inhibitor: 13µM*; HepG2 viability: -102%; DRD3 antagonist: -19; S2 tox: inconclusive

Results for N#Cc1c(N)n(CCCN2CCOCC2)c2nc3ccccc3nc12 ?
D3 ag: 1; TGFb inhibitor: -3%; HepG2 viability: -12%; DRD3 antagonist: inconclusive; ATXN2 expr inh: -20%

How did CCCOC(=O)N1CCN(/[N+]([O-])=N/Oc2ccc([N+](=O)[O-])cc2[N+](=O)[O-])CC1 do in these assays?
TGFb inhibitor: 7.1µM*; HepG2 viability: -97%

What do the screens show for `CCOC(=O)C(=Cc1ccc(OCc2ccc([N+](=O)[O-])cc2)c(OC)c1)C(=O)OCC`?
D3 ag: 4; TGFb inhibitor: inconclusive; HepG2 viability: -72%; DRD3 antagonist: 2; ATXN2 expr inh: inconclusive; S2 tox: 22µM*

How did CC(C)c1ccc(C(CC(=O)c2ccc(Cl)cc2)C(=O)O)cc1 (stereo not given) do in these assays?
D3 ag: 1; TGFb inhibitor: 1%; HepG2 viability: -15%; DRD3 antagonist: -23; ATXN2 expr inh: -21%; S2 tox: inconclusive

Results for COc1cc(OC)c(OC)cc1/C=C/C(=O)c1ccc(NS(=O)(=O)c2ccc(C)cc2)cc1 ?
D3 ag: 31*; TGFb inhibitor: inconclusive; HepG2 viability: -7%; DRD3 antagonist: 97; ATXN2 expr inh: -30%; S2 tox: inactive

What do the screens show for `CCC1CN(Cc2cn[nH]c2-c2ccccc2)Cc2cc(OC)ccc2O1` (stereo not given)?
S2 tox: inactive

Results for O=C(CSc1nc2c([nH]c3ccccc32)c(=O)n1-c1ccc(F)cc1)NCc1ccc(F)cc1 ?
D3 ag: -1; TGFb inhibitor: -7%; HepG2 viability: -15%; ATXN2 expr inh: 7%; S2 tox: inactive

How did O=C(CCNS(=O)(=O)c1ccc(Br)cc1)NCc1ccc(Cl)cc1 do in these assays?
D3 ag: 0; TGFb inhibitor: -11%; HepG2 viability: 11µM*; DRD3 antagonist: 5; ATXN2 expr inh: -10%; S2 tox: inactive

Compound activity deposited in PubChem BioAssay by National Center for Advancing Translational Sciences (NCATS).
